Out of some 5,500 compounds screened, about 2,000 (36%) were called active. About 18% were inconclusive and are not listed. No stated cut-off is given here; in the data, active means normalized growth mostly below about 0.91 (no sharp cut-off); inconclusive means no clear call, values can overlap the other calls; inactive means mostly above about 0.92. This is one part of the list.
Assay: chemical genetic growth profiling, strain panel (AID 1159580);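 further: tested at 20 µM; growth read once vehicle control cultures reached saturation at 30 °C; 1 = growth at the plate median or of vehicle wells; lower values mean less growth of the strain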
Conditions: S. cerevisiae deletion strains, growth OD
[1] = locus YGR229C, strain SMI1, hits give low values
[2] = locus YJR075W, strain HOC1, hits give low values
[3] = locus YMR263W, strain SAP30, hits give low values
[4] = locus YMR307W, strain GAS1, hits give low values
[5] = locus YNL153C, strain GIM3, hits give low values
[6] = locus YNL322C, strain KRE1, hits give low values

Measured: normalized growth

CC(C)c1ccc2c(c1)c(SC(C)(C)C)c(CC(C)(C)C(=O)O)n2Cc1ccc(Cl)cc1
inactive: locus YAL040C, strain CLN3, hits give low values 1.02 | locus YCL061C, strain MRC1 (second series), hits give low values 1 | locus YDR363W, strain ESC2, hits give low values 1 | locus YER002W, strain NOP16, hits give low values 1.03 | [1] 1.03 | [2] 1.02 | [3] 1.01 | [4] 1 | locus YNL128W, strain TEP1, hits give low values 0.967 | [5] 0.972 | locus YNL175C, strain NOP13, hits give low values 1.01 | locus YNL197C, strain WHI3, hits give low values 1.01 | locus YNL224C, strain SQS1, hits give low values 1.01 | [6] 1.01 | locus YOR083W, strain WHI5 (second series), hits give low values 0.992

NC(=O)N[C@@H]1O[C@H](CO)[C@@H](O)[C@H](O)[C@H]1O
inactive: locus YAL013W, strain DEP1, hits give low values 1.03 | locus YBR229C, strain ROT2, hits give low values 1.01 | locus YCL061C, strain MRC1, hits give low values 0.987 | locus YDL101C, strain DUN1, hits give low values 0.994 | locus YDR150W, strain NUM1, hits give low values 0.992 | locus YEL061C, strain CIN8, hits give low values 1.02 | locus YGR078C, strain PAC10, hits give low values 0.993 | [1] 1 | locus YHR030C, strain SLT2, hits give low values 1 | locus YHR087W, strain rtc3, hits give low values 1.01 | locus YJL187C, strain SWE1, hits give low values 1.01 | locus YJR043C, strain POL32, hits give low values 0.975 | [2] 1 | locus YKL190W, strain CNB1, hits give low values 1.01 | locus YLR039C, strain RIC1, hits give low values 1.02 | locus YLR058C, strain SHM2 (second series), hits give low values 1.01 | locus YLR085C, strain ARP6, hits give low values 1.07 | locus YLR262C, strain YPT6, hits give low values 0.981 | locus YML094W, strain GIM5, hits give low values 1.02 | locus YMR219W, strain ESC1, hits give low values 1.01 | [3] 0.999 | [4] 1.02 | [5] 0.989 | locus YNL298W, strain CLA4 (second series), hits give low values 1.05 | [6] 1 | locus YNR030W, strain Alg12, hits give low values 1.02 | locus YPL055C, strain LGE1, hits give low values 1.04 | locus YPL241C, strain CIN2, hits give low values 1.04 | locus YPR135W, strain CTF4, hits give low values 0.98
